# Test results published in PubChem BioAssay AID1159580 (chemical genetic matrix, 2015).
# Screen size: about 5,500 compounds; about 2,000 (36%) were called active. Another 18% or so got no clear call; they are omitted. The list shows a part of the results. A number with no mark means an inactive call. Cut-off read from the data, not from the text of the source: active = normalized growth mostly below about 0.91 (no sharp cut-off); inconclusive = no clear call, values can overlap the other calls; inactive = mostly above about 0.92.
# Assay: chemical genetic growth profiling, strain panel (AID 1159580);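 note: tested at 20 µM; growth read once vehicle control cultures reached saturation at 30 °C; 1 = growth at the plate median or of vehicle wells; lower values mean less growth of the strain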
# Settings: growth OD
structure (smiles),measurement,setting,value
COc1ccc(C(=O)c2ccccc2)c(O)c1,normalized growth,"S. cerevisiae deletion strains, locus YJR075W, strain HOC1, active compounds read low",0.848 (active)
same,normalized growth,"S. cerevisiae deletion strains, locus YKL009W, strain mrt4, active compounds read low",0.835 (active)
same,normalized growth,"S. cerevisiae deletion strains, locus YKL068W, active compounds read low",0.91 (active)
same,normalized growth,"S. cerevisiae deletion strains, locus YKL085W, strain MDH1 (second series), active compounds read low",0.895 (active)
same,normalized growth,"S. cerevisiae deletion strains, locus YKL085W, strain MDH1, active compounds read low",0.895 (active)
same,normalized growth,"S. cerevisiae deletion strains, locus YKL160W, strain elf1, active compounds read low",0.764 (active)
same,normalized growth,"S. cerevisiae deletion strains, locus YKL190W, strain CNB1, active compounds read low",0.913 (active)
same,normalized growth,"S. cerevisiae deletion strains, locus YKR001C, strain vps1, active compounds read low",0.553 (active)
same,normalized growth,"S. cerevisiae deletion strains, locus YKR026C, strain gcn3, active compounds read low",0.804 (active)
same,normalized growth,"S. cerevisiae deletion strains, locus YKR091W, strain srl3, active compounds read low",0.874 (active)
same,normalized growth,"S. cerevisiae deletion strains, locus YLL001W, strain dnm1, active compounds read low",0.734 (active)
same,normalized growth,"S. cerevisiae deletion strains, locus YLL026W, active compounds read low",0.841 (active)
same,normalized growth,"S. cerevisiae deletion strains, locus YLL041C, strain sdh2, active compounds read low",0.861 (active)
same,normalized growth,"S. cerevisiae deletion strains, locus YLR027C, strain aat2, active compounds read low",0.807 (active)
same,normalized growth,"S. cerevisiae deletion strains, locus YLR039C, strain RIC1, active compounds read low",0.441 (active)
same,normalized growth,"S. cerevisiae deletion strains, locus YLR058C, strain SHM2, active compounds read low",0.945
same,normalized growth,"S. cerevisiae deletion strains, locus YLR102C, strain apc9, active compounds read low",0.906 (active)
same,normalized growth,"S. cerevisiae deletion strains, locus YLR113W, strain HOG1, active compounds read low",0.836 (active)
same,normalized growth,"S. cerevisiae deletion strains, locus YLR221C, strain rsa3, active compounds read low",0.74 (active)
same,normalized growth,"S. cerevisiae deletion strains, locus YLR258W, strain gsy2, active compounds read low",0.815 (active)
same,normalized growth,"S. cerevisiae deletion strains, locus YLR262C, strain YPT6 (second series), active compounds read low",0.408 (active)
same,normalized growth,"S. cerevisiae deletion strains, locus YLR262C, strain YPT6, active compounds read low",0.526 (active)
same,normalized growth,"S. cerevisiae deletion strains, locus YLR268W, strain sec22, active compounds read low",0.917
same,normalized growth,"S. cerevisiae deletion strains, locus YLR320W, strain mms22, active compounds read low",0.542 (active)
same,normalized growth,"S. cerevisiae deletion strains, locus YLR330W, strain CHS5, active compounds read low",0.916 (active)
same,normalized growth,"S. cerevisiae deletion strains, locus YLR342W, strain FKS1 (second series), active compounds read low",0.763 (active)
same,normalized growth,"S. cerevisiae deletion strains, locus YLR342W, strain FKS1, active compounds read low",0.815 (active)
same,normalized growth,"S. cerevisiae deletion strains, locus YLR357W, strain rsc2, active compounds read low",0.857
same,normalized growth,"S. cerevisiae deletion strains, locus YLR370C, strain arc18, active compounds read low",0.77 (active)
same,normalized growth,"S. cerevisiae deletion strains, locus YLR371W, strain rom2, active compounds read low",0.918
same,normalized growth,"S. cerevisiae deletion strains, locus YLR384C, strain iki3, active compounds read low",0.843 (active)
same,normalized growth,"S. cerevisiae deletion strains, locus YLR418C, strain cdc73, active compounds read low",0.625 (active)
same,normalized growth,"S. cerevisiae deletion strains, locus YML016C, strain PPZ1, active compounds read low",0.932
same,normalized growth,"S. cerevisiae deletion strains, locus YML032C, strain rad52, active compounds read low",0.871 (active)
same,normalized growth,"S. cerevisiae deletion strains, locus YML120C, strain ndi1, active compounds read low",0.762 (active)
same,normalized growth,"S. cerevisiae deletion strains, locus YML124C, strain tub3, active compounds read low",0.899 (active)
same,normalized growth,"S. cerevisiae deletion strains, locus YMR058W, strain fet3, active compounds read low",0.732 (active)
same,normalized growth,"S. cerevisiae deletion strains, locus YMR078C, strain ctf18, active compounds read low",0.876 (active)
same,normalized growth,"S. cerevisiae deletion strains, locus YMR125W, strain sto1, active compounds read low",0.825 (active)
same,normalized growth,"S. cerevisiae deletion strains, locus YMR129W, active compounds read low",0.856 (active)
same,normalized growth,"S. cerevisiae deletion strains, locus YMR205C, strain PFK2, active compounds read low",0.567 (active)
same,normalized growth,"S. cerevisiae deletion strains, locus YMR223W, strain ubp8, active compounds read low",0.774 (active)
same,normalized growth,"S. cerevisiae deletion strains, locus YMR231W, strain pep5, active compounds read low",0.877 (active)
same,normalized growth,"S. cerevisiae deletion strains, locus YMR263W, strain SAP30, active compounds read low",0.878 (active)
same,normalized growth,"S. cerevisiae deletion strains, locus YMR307W, strain GAS1, active compounds read low",0.62
same,normalized growth,"S. cerevisiae deletion strains, locus YNL067W, strain RPL9B, active compounds read low",0.889
same,normalized growth,"S. cerevisiae deletion strains, locus YNL071W, strain lat1, active compounds read low",0.538 (active)
same,normalized growth,"S. cerevisiae deletion strains, locus YNL128W, strain TEP1, active compounds read low",0.934
same,normalized growth,"S. cerevisiae deletion strains, locus YNL153C, strain GIM3, active compounds read low",0.937
same,normalized growth,"S. cerevisiae deletion strains, locus YNL183C, strain NPR1, active compounds read low",0.851
same,normalized growth,"S. cerevisiae deletion strains, locus YNL209W, strain ssb2, active compounds read low",0.906 (active)
same,normalized growth,"S. cerevisiae deletion strains, locus YNL233W, strain BNI4, active compounds read low",0.833 (active)
same,normalized growth,"S. cerevisiae deletion strains, locus YNL248C, strain rpa49, active compounds read low",0.639 (active)
same,normalized growth,"S. cerevisiae deletion strains, locus YNL250W, strain rad50, active compounds read low",0.915
same,normalized growth,"S. cerevisiae deletion strains, locus YNL271C, strain bni1, active compounds read low",0.882 (active)
same,normalized growth,"S. cerevisiae deletion strains, locus YNL298W, strain CLA4, active compounds read low",0.859 (active)
same,normalized growth,"S. cerevisiae deletion strains, locus YNL307C, strain MCK1, active compounds read low",0.538 (active)
same,normalized growth,"S. cerevisiae deletion strains, locus YNL322C, strain KRE1 (second series), active compounds read low",0.862 (active)
same,normalized growth,"S. cerevisiae deletion strains, locus YNL322C, strain KRE1, active compounds read low",0.93
same,normalized growth,"S. cerevisiae deletion strains, locus YNR049C, strain mso1, active compounds read low",0.838 (active)
same,normalized growth,"S. cerevisiae deletion strains, locus YNR052C, strain pop2, active compounds read low",0.923
same,normalized growth,"S. cerevisiae deletion strains, locus YOL006C, strain TOP1, active compounds read low",0.474 (active)
same,normalized growth,"S. cerevisiae deletion strains, locus YOL012C, strain htz1",1.24
same,normalized growth,"S. cerevisiae deletion strains, locus YOL147C, strain pex11, active compounds read low",0.846 (active)
same,normalized growth,"S. cerevisiae deletion strains, locus YOR001W, strain rrp6, active compounds read low",0.712 (active)
same,normalized growth,"S. cerevisiae deletion strains, locus YOR061W, strain CKA2, active compounds read low",0.936
same,normalized growth,"S. cerevisiae deletion strains, locus YOR069W, strain VPS5, active compounds read low",0.959
same,normalized growth,"S. cerevisiae deletion strains, locus YOR070C, strain gyp1, active compounds read low",0.857 (active)
same,normalized growth,"S. cerevisiae deletion strains, locus YOR080W, strain dia2, active compounds read low",0.867 (active)
same,normalized growth,"S. cerevisiae deletion strains, locus YOR083W, strain WHI5, active compounds read low",0.73 (active)
same,normalized growth,"S. cerevisiae deletion strains, locus YOR106W, strain vam3, active compounds read low",0.682 (active)
same,normalized growth,"S. cerevisiae deletion strains, locus YOR136W, strain idh2, active compounds read low",0.912 (active)
same,normalized growth,"S. cerevisiae deletion strains, locus YOR144C, strain elg1, active compounds read low",0.897 (active)
same,normalized growth,"S. cerevisiae deletion strains, locus YOR184W, strain ser1, active compounds read low",0.476 (active)
same,normalized growth,"S. cerevisiae deletion strains, locus YOR231W, strain MKK1, active compounds read low",0.878
same,normalized growth,"S. cerevisiae deletion strains, locus YOR265W, strain rbl2, active compounds read low",0.845 (active)
same,normalized growth,"S. cerevisiae deletion strains, locus YOR270C, strain vph1, active compounds read low",0.419 (active)
same,normalized growth,"S. cerevisiae deletion strains, locus YOR290C, strain snf2, active compounds read low",0.784 (active)
same,normalized growth,"S. cerevisiae deletion strains, locus YOR316C, strain cot1, active compounds read low",0.903 (active)
same,normalized growth,"S. cerevisiae deletion strains, locus YPL051W, strain arl3, active compounds read low",0.647 (active)
same,normalized growth,"S. cerevisiae deletion strains, locus YPL055C, strain LGE1, active compounds read low",0.773
same,normalized growth,"S. cerevisiae deletion strains, locus YPL078C, strain atp4, active compounds read low",0.599 (active)
same,normalized growth,"S. cerevisiae deletion strains, locus YPL106C, strain sse1, active compounds read low",0.845 (active)
same,normalized growth,"S. cerevisiae deletion strains, locus YPL240C, strain hsp82, active compounds read low",0.858 (active)
same,normalized growth,"S. cerevisiae deletion strains, locus YPL241C, strain CIN2, active compounds read low",0.94
same,normalized growth,"S. cerevisiae deletion strains, locus YPL256C, strain CLN2, active compounds read low",0.818 (active)
same,normalized growth,"S. cerevisiae deletion strains, locus YPR119W, strain clb2, active compounds read low",0.888 (active)
same,normalized growth,"S. cerevisiae deletion strains, locus YPR141C, strain kar3, active compounds read low",0.892 (active)
same,normalized growth,"S. cerevisiae deletion strains, locus YPR163C, strain tif3, active compounds read low",0.844 (active)
same,normalized growth,"S. cerevisiae deletion strains, locus YPR167C, strain met16, active compounds read low",0.898 (active)
same,normalized growth,"S. cerevisiae deletion strains, strain wtn01, active compounds read low",0.872 (active)
same,normalized growth,"S. cerevisiae strains, strain wild type, active compounds read low",0.911
